The experiment deals with Galanin receptor type 2 (Homo sapiens) (UniProt O43603). The experiment can be described thus: activators of human galanin receptor 2 – cell-based, confirmation (AID 864).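 Also: 0% = buffer-only vehicle wells and 100% = full reference agonist response.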 The note with it: GALR2-expressing cells, agonist activation; at 5.6 µM; stronger effect = higher value.

Some of the results follow. Values without a mark were called inactive. Calls of active or inactive are those of the source. Rule as the data show it: active = activation above about 8.4%; inactive = the rest.

Chain of Galanin receptor type 2 (Homo sapiens) (O43603 whole entry, looked up): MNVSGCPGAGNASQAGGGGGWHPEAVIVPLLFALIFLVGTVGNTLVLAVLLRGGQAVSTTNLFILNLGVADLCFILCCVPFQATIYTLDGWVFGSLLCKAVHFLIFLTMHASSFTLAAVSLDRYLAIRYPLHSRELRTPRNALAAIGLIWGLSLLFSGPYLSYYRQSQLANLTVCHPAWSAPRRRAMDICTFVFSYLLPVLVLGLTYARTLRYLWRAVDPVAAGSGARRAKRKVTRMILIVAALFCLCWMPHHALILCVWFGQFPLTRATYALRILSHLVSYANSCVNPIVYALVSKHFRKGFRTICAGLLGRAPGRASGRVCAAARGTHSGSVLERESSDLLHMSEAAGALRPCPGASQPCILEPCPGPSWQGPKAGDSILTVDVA

For the compound `C=CCn1c(Oc2ccc(C(=O)OC)cc2)nc2c1c(=O)n(C)c(=O)n2C`, the activation was 0.25%.
As to `COC(=O)c1ccc(NC(=O)C(C)N2C(=O)c3ccccc3C2=O)cc1` (stereo unspecified), the activation is -0.71%.
For `CCN(C(=O)CSc1ncn[nH]1)c1cccc2ccccc12` the value was -1.13%; for `Cc1csc(NC(=O)c2ccc(-c3ccc(Cl)cc3Cl)o2)n1`, -0.78%; for `O=[N+]([O-])c1ccccc1SNc1ccccn1`, -0.89%.
For `CCOc1ccc2nc(Nc3nc4ccc(NC(C)=O)cc4s3)sc2c1` the value was 27.5% (active).
For `Cn1c(=O)oc2cc(S(=O)(=O)N3CCC(C(=O)Nc4ccc(OC(F)(F)F)cc4)CC3)ccc21` the value was 1.24%; for `O=c1oc2cc(O)ccc2cc1-c1ccc(F)cc1`, 2.23%.
`CC/C(C)=N/Nc1nc2sc3c(c2c(=O)[nH]1)CC(C)(C)OC3`: the activation was -0.45%.
For `OC(COc1cccc2ccccc12)CN1CCN(c2ccccn2)CC1` (stereo unspecified) the value was -0.28%; for `Cc1ccc(CCC(=O)Nc2ncc(Cc3cc(Cl)ccc3Cl)s2)o1`, 7.28%.
For `CCOc1ccc(C(O)Cn2c(=N)n(CCN3CCCCC3)c3ccccc32)cc1` (stereo unspecified) the value was -0.63%; for `CCCOc1ccc(C(=O)C(CCC(CNCC)C(=O)c2ccc(OCCC)cc2)CNCC)cc1` (stereo unspecified), 16% (active).
For the compound `COCCN(CCOC)S(=O)(=O)c1ccc(C(=O)Nc2nc3c(s2)CCc2ccccc2-3)cc1`, the activation is 5.93%.
With `CC(=O)N(Cc1cccs1)C1CCOC(C)(C)C1` (stereo unspecified), the activation is -1%.
As for `CC1(C)CC(=O)C=C(NCCN2CCNCC2)C1`, the figure is -1.05%.

For the origin of these results see PubChem BioAssay AID864 (The Scripps Research Institute Molecular Screening Center, 2007).
